The text below walks through data of PubChem BioAssay AID652254 (National Center for Advancing Translational Sciences (NCATS), 2013).

Structures are written as SMILES. Activity calls are given as the source filed them.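 The calls were made as follows: active = potency for halving colony growth of 5 µM or lower; inconclusive = potency above 5 µM but below 10 µM; inactive = potency of 10 µM or higher.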

The assay in a line: qHTS for Inhibitors of Ubiquitin-specific Protease USP2a Using CHOP2 as the Reporter: Clonogenic Assay. Particulars: clonogenic colony formation, crystal violet, 10 days. The source says:
Homeostasis of cellular proteins is maintained through a combination of synthesis and degradation. The pathway that accounts for the majority of protein degradation is the ubiquitin-proteasomal pathway. Ubiquitin (Ub) is highly conserved in all cells and the generation of a multi-Ub chain typically targets proteins for degradation by the proteasome. However, ubiquitination is highly reversible and dynamic. Deubiquitination, the reverse process, is catalyzed through the action of enzymes referred to as isopeptidases or deubiquitinating enzymes (DUBs). This group of enzymes is collectively responsible for maintaining adequate pools of free ubiquitin and regulating the ubiquitination status of cellular proteins. […] To further visualize and quantitate the effect of compounds on cell proliferation, a colony forming or clonogenic assay was performed in 6-well plates using HCT116 cells. […] The colonies were visualized on the Typhoon imager (GE) using Cy5 detection, and quantitated with the associated software. […]
2 mL 300 cells/well were dispensed into a 6-well plate in DMEM with 10% FBS and 1% Pen-Strep and then incubated for 48 hours at 37 deg C, 5% CO2. […] The plate is dried overnight and then read on a GE Typhoon FLA 9500 in end-point mode (Ex 635, Em Long-Pass Red Filter)
On the technique in general: qHTS replaces the single test concentration by a dilution series.
For the molecule `Cc1ccc(S(=O)(=O)Nc2cc(C(F)(F)F)ccc2C(=O)Nc2nc(-c3ccccc3)cs2)cc1`, the Potency was 3.6 µM (active).
